Screen size: about 1,500 compounds; about 890 (59%) were called active.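 Rule for the calls: active = inhibition of the choline-evoked signal at any tested dose together with a fitted dose-response curve; inactive = no inhibition at any dose or no curve.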 The set was probably picked from earlier hits. These entries were drawn from the full list. Entries with a potency or affinity are not part of this list.
biological target: High affinity choline transporter 1 (Homo sapiens) (UniProt Q9GZV3); experiment: human choline transporter blockers, potency – cell-based, 5-point CRC, membrane potential dye, dose response (AID 504840); conditions: HEK293-CHT, choline-induced depolarization, CHT with LV-to-AA double alanine mutation; series mostly up to 37 µM
Sequence (Q9GZV3 whole entry, looked up): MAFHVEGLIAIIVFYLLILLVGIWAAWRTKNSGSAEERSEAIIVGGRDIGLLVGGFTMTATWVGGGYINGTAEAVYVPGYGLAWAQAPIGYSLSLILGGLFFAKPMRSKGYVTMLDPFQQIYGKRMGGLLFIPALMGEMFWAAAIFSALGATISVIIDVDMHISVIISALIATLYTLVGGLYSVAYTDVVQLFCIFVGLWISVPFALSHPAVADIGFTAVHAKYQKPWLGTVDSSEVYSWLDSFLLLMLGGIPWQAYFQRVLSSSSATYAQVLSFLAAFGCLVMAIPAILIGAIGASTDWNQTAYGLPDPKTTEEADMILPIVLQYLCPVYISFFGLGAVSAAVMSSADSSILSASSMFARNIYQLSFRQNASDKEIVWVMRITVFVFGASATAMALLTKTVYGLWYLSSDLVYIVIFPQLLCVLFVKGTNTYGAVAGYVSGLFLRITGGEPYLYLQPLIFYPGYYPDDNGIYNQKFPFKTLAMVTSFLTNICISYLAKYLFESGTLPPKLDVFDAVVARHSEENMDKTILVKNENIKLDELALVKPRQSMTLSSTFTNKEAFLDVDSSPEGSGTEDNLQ

outcome, inactive:
CC(O)c1cccc(NC(=O)CC(c2ccccc2)c2ccccc2)c1 (stereo unspecified)
O=C(O)CC(NC(=O)c1sc2ccccc2c1Cl)c1ccc(OC2CCCC2)cc1 (stereo unspecified)
O=C(CC(c1ccccc1)c1ccccc1)Nc1ccncc1
O=C(O)c1ccc2c(c1)N(Cc1ccc(F)cc1)C(=O)c1ccccc1S2
CC1CCCN(CCCNC(=O)c2ccc3c(c2)N(Cc2ccccc2F)C(=O)c2ccccc2S3(=O)=O)C1 (stereo unspecified)
Cc1ccc(C(=O)N/C(=C\C=C\c2ccccc2)C(=O)NCc2ccco2)cc1
CC(C)c1ccc(C(C)NC(=O)C2CCCC2)cc1 (stereo unspecified)
O=C(NNC(=S)NC(=O)c1sc2ccccc2c1Cl)c1ccc(Cl)cc1
COc1ccccc1C(=O)NC(=S)NNC(=O)c1sc2ccccc2c1Cl
Cc1onc(-c2ccccc2)c1C(=O)NNC(=S)NC(=O)c1ccc(Br)cc1
CCCOc1ccc(C(=O)NC(=S)NNC(=O)c2c(-c3ccccc3)noc2C)cc1
CCn1c(=O)n(CC)c2cc(S(=O)(=O)N3CCc4ccccc43)ccc21
O=C(NNS(=O)(=O)c1ccccc1[N+](=O)[O-])c1cc2ccccc2cc1O
C=CCN(CC=C)S(=O)(=O)c1ccc2nc(NC(=O)C3CCCO3)sc2c1 (stereo unspecified)
CC(OC(=O)CCN1C(=O)c2cccc([N+](=O)[O-])c2C1=O)C(=O)Nc1cc(Cl)cc(Cl)c1 (stereo unspecified)
CCOC(=O)c1sc(NC(=O)CSc2nc3c(c(=O)n2-c2ccc(C)cc2)SCC3)c(C(=O)OCC)c1C
CCc1c(C2(O)CCCCC2)[nH]c2cc(C(F)(F)F)ccc12
Cc1cc(NS(=O)(=O)c2ccc(NC(=O)/C=C/c3c(F)cccc3Cl)cc2)nc(C)n1
Cc1ccc(NC(=O)c2ccc(Cn3cc([N+](=O)[O-])cn3)cc2)c(C)c1
Cc1cc(C)cc(NC(=O)c2ccc(N3C(=O)C4CCCCC4C3=O)cc2)c1 (stereo unspecified)
CN(Cc1ccccc1)CC(O)COc1ccc(CNCc2cc3ccccc3s2)cc1 (stereo unspecified)
O=C(O)CC(Cc1ccc(Cl)cc1)C(=O)Nc1cc(Cl)ccc1Cl (stereo unspecified)
Cc1cc(NCCCn2ccnc2)n2ncc(-c3ccc(Cl)cc3)c2n1
C=CCNC(=O)c1ccc(C2SCC(=O)N2Cc2ccccc2)cc1 (stereo unspecified)
CCOC(=O)C1(CCOC)CCN(Cc2ccc(C(=O)OC)cc2)CC1
Cc1ccc(C(=O)NCC(=O)N2CCC(Cc3ccccc3)CC2)cc1
CC(C)CNS(=O)(=O)c1ccc(CCC(=O)N2CCN(Cc3ccc4c(c3)OCO4)CC2)cc1
COc1ccc2c(c1)-c1c(ssc1=S)C(C)(C)N2
CC(C)OC(=O)CN1CCN(S(=O)(=O)c2cc(Cl)ccc2Cl)CC1
CC(=O)c1ccc(S(=O)(=O)N(C)C(C)CCc2ccco2)cc1 (stereo unspecified)
Cc1ccc(C(C)NC(=S)NCc2ccc(F)cc2)cc1C (stereo unspecified)
COc1cccc(NC(=S)N(Cc2ccc(C(=O)O)cc2)Cc2ccc(OC)c(OC)c2)c1
CCCCNC(=O)c1onc(CSc2ccc(C(C)C)cc2)c1C(=O)O
CCN(CC)CCCN(C(=O)c1ccco1)c1nc(-c2ccc(Cl)cc2)cs1
O=C1c2ccccc2-c2cccnc21
O=[N+]([O-])c1ccc(Nc2ccccc2O)c2nonc12
CCc1ccc(N/C(=N/c2nc(C)cc(C)n2)NC(C)=O)cc1
Cc1ccc2nc(Nc3ccccc3)cc(C)c2c1
CCSc1nnc2n1C(C)(C)Cc1ccccc1-2
CCOc1ccc(OCc2ccc(C(=O)N3CCCC3)o2)cc1
COc1ccc(C2CC(c3ccc(Br)cc3)=NN2C(=O)CN2CCCC2)cc1 (stereo unspecified)
COc1ccc(C2SCC(=O)N2CCc2ccc(OC)c(OC)c2)cc1 (stereo unspecified)
CC(=O)N1c2ccc(S(=O)(=O)NCc3ccccc3Cl)cc2CC1C (stereo unspecified)
CCOC(=O)N1CCN(C(=O)c2ccc3nc(N4CCC(C)CC4)sc3c2)CC1
CCCc1nc2oc(C(=O)OCC)c(N)c2c2c1COC(C)(C)C2
CCOC(=O)c1oc2nc(C(C)C)c3c(c2c1N)CCC3
OCCn1nc(-c2ccccc2)cc1-c1ccccc1
Cc1ccc(CNc2ncc(-c3ccccc3)n2C)o1
Cn1c(SCC(=O)N2CCN(c3ccccc3)CC2)nnc1-c1ccccc1
CS(=O)(=O)Nc1ccccc1C(=O)NCCSc1ccccc1
COc1ccc(C(=O)C2CCCN(C(=O)C3=CCCC3)C2)c(C)c1 (stereo unspecified)
COc1ccc(NC(=O)N2CCC(n3cnc4ccccc43)CC2)cc1
COc1ccc(C(=O)C2CCCN(C(=O)c3noc4c3CCCC4)C2)cc1F (stereo unspecified)
CCC1CCCCN1CCCNC(=O)c1ccc2c(c1)c(C)c(C)n2C (stereo unspecified)
O=C(Nc1cccnc1)c1ccc(COc2ccccc2Cl)o1
CCN(CC)C(=O)c1ccc(COc2ccccc2Br)o1
Cc1ccc(S(=O)(=O)NC(=O)COc2cc(C)ccc2C(C)C)cc1
Cc1ccc(S(=O)(=O)CC(O)COc2ccc(F)cc2Cl)cc1 (stereo unspecified)
CCN(CC)S(=O)(=O)c1ccc(OC)c(NC(=S)Nc2ccc(C)c(C)c2)c1
Cc1ccc(S(=O)(=O)N2CCC(=O)N(CCOCc3ccc(F)cc3)CC2)cc1
Cc1ccc(-c2nnc(N3CCCCC3)c3ccccc23)cc1S(=O)(=O)N1CCN(C)CC1
Cc1ccc(C)c(S(=O)(=O)C(C#N)c2nc3ccccc3nc2N2CC(C)OC(C)C2)c1 (stereo unspecified)
COc1cc(OC)cc(C(=O)NC(=S)NNC(=O)[C@H]2C[C@@H]2c2ccccc2)c1
CS(=O)(=O)c1ncc(Cl)c(C(=O)Nc2ccc(N3CCOCC3)cc2)n1
CS(=O)(=O)c1ncc(Cl)c(C(=O)Nc2ccc(OC(F)F)cc2)n1
Cc1nn(CC2CC2)c(=O)n1-c1ccc(Oc2ccccc2)cc1
N#Cc1c(Cl)cccc1N1CCCC1
C[C@@H](NCCc1ccc(O)cc1)[C@@H](O)c1ccc(O)cc1
CC(C)NCC(O)c1ccc(O)c(O)c1 (stereo unspecified)
CCc1ccccc1NC(=O)C1CC(c2ccc(OC)cc2)=NO1 (stereo unspecified)
N#CCCn1cc(/C=C2\NC(=S)N(c3ccccc3)C2=O)c(-c2ccc(F)cc2)n1
Cc1ccc(C(=O)N/C(=C\c2cccs2)c2nc3ccccc3[nH]2)cc1
COc1ccc(C(=O)N2CCCC(O)C2)cc1OC1CCN(C(C)C)CC1 (stereo unspecified)
CSc1ccc(C(=O)C2CCCN(C(=O)c3ccsc3)C2)cc1 (stereo unspecified)
CC(C)(C)CC(=O)NCCc1csc(-c2ccccc2)n1
N#C/C(=N\Nc1cccc(C(F)(F)F)c1)C(=O)c1ccsc1
CC[N+]1(CC)CC2=Cc3c(ccc4ccccc34)C(C)C2C1 (stereo unspecified)
CC(=O)N(C)c1ccc(NC(=O)C(Sc2ccccc2)c2ccccc2)cc1 (stereo unspecified)
CC(C)(C)C(=O)/C(C#N)=C/c1ccc(O)cc1
Cc1ccc(S(=O)(=O)Oc2cccc(/C=N/n3cnnc3)c2)cc1
Cc1ccc(S(=O)(=O)Oc2ccccc2/C=C2\SC(=O)NC2=O)cc1
Cc1ccc(S(=O)(=O)Oc2ccccc2/C=C2/SC(=O)NC2=O)cc1
CCCC1=NN2C(=N)/C(=C\c3ccc(SCc4ccco4)o3)C(=O)N=C2S1
CS(=O)(=O)C1=NN2C(=N)/C(=C\c3ccc(OC(=O)c4ccco4)cc3)C(=O)N=C2S1
CC(C)CS(=O)(=O)C1=NSC2=NC(=O)/C(=C\c3ccc(OC(=O)c4ccco4)cc3)C(=N)N21
Cc1ccccc1NC(=O)c1ccc(C)c(S(=O)(=O)N2CCN(C)CC2)c1
COc1ccc(/C=C/C(=O)NC2CCCCCCC2)cc1S(=O)(=O)N1CCOCC1
CCOc1ccc(Br)cc1S(=O)(=O)N1CCCC1
Oc1ccc(/C=N/n2c(-c3ccccc3)n[nH]c2=S)cc1Br
CN(c1ccc(O)cc1)c1nc(-c2cccs2)cs1
COc1ccc(C(=O)NCc2ccon2)cc1OC1CCN(C(C)C)CC1
COc1cc(CNCCc2ccccc2)cc(Br)c1OCC(=O)Nc1ccccc1C
Cn1c(SCc2nc3ccccc3s2)nnc1-c1cccs1
CC(=O)Nc1ccc(S(=O)(=O)Nc2nc3ccccc3nc2Nc2ccc(N)cc2)cc1
COc1ccc(-c2nnc(CSc3nc4ccccc4c(=O)n3CC3CCCO3)o2)cc1OC (stereo unspecified)
CC(C)(C)NS(=O)(=O)c1ccc(N2C(=O)c3ccccc3C2=O)cc1
Cc1noc(C)c1C(=O)Nc1sc(C)c(-c2ccccc2)c1C#N
O=C(OCc1nc2ccsc2c(=O)[nH]1)c1cc(Br)c(Br)s1
O=c1c(-c2ccccc2)c[nH]n1-c1cccc([N+](=O)[O-])c1
Cc1[nH]n(-c2ccccc2)c(=O)c1C(c1cccc([N+](=O)[O-])c1O)c1c(C)[nH]n(-c2ccccc2)c1=O
Cc1cccnc1NC(=O)c1cccc(S(=O)(=O)N2CCN(c3ccc(F)cc3)CC2)c1
O=C(C1CCN(S(=O)(=O)c2ccc(Br)s2)CC1)N1CCN(c2ccccc2)CC1
COc1cc(-c2nnc(SC/C=C/c3ccccc3)n2N)cc(OC)c1OC
CCOC(=O)c1sc(=S)n(CC)c1NC(=O)C1CC1
O=c1cc(CNc2ccc(Br)cc2)nc2sccn12
CCCN1Cc2cccc(C(=O)NCc3ccccc3OC)c2C1=O
